# TDP1 inh: blocks human tyrosyl-DNA phosphodiesterase 1. Q9NUW8. recombinant TDP1, AlphaScreen DNA substrate cleavage. Potency, µM (series often up to 130 µM), without a hit: at the highest dose activity change, negative = inhibition, actives largely listed as inhibitors. hit rate 0.28% among 350,000; further: on the % scale 0 is the no-effect control and ±100 the full control effect; nearly all actives have a fitted effect of over 40% in size
#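 Enzyme-compound mixtures sat 15 min at room temperature, followed by a 5 min reaction with 15 nM final substrate and 10 min with AlphaScreen beads. Recombinant human Tdp1 was used at 1 nM final.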
# POLI inh: inhibitors of human DNA polymerase iota; Pol iota fluorescent replication assay, 10 min; Potency, µM (top dose mostly 115 µM), for inactives: at the highest dose activity, negative = inhibition, most hits filed as inhibitors; hit rate 1% among 390,000
# Target sequence (Q9UNA4 whole entry, looked up): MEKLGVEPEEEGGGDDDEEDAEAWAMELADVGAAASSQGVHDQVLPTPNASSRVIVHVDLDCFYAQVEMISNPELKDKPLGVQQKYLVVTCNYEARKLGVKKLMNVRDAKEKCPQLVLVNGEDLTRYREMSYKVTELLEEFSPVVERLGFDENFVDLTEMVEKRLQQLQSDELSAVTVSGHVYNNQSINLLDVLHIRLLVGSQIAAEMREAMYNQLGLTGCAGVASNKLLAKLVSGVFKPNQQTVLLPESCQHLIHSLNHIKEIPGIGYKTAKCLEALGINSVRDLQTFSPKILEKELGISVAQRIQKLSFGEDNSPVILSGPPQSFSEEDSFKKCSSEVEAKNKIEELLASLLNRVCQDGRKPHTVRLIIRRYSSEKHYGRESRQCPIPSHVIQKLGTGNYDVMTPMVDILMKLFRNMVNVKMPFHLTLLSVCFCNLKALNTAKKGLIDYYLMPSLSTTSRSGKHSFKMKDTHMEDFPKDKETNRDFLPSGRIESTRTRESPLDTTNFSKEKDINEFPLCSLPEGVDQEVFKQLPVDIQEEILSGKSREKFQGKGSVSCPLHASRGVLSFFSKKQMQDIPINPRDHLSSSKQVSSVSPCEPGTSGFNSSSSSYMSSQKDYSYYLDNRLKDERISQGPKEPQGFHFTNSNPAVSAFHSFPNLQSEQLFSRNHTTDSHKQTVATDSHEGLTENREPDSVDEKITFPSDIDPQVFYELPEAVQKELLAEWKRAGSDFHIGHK
#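 Pol iota at 10 nM preincubated 15 min with compounds at room temperature; reaction started with fluorescent substrate, 50 nM final. Fluorescence read kinetically at 0 and 10 min; buffer-only wells as negative control.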
# POLK inh: DNA polymerase kappa (human) inhibition. purified Pol kappa, fluorescent DNA synthesis assay, 10 min. hit rate 0.53% among 400,000. AID 588579. Potency, µM (series often up to 107 µM), for inactives: at the highest dose activity, negative = inhibition, hits mostly inhibitors. Q9UBT6; further: on the % scale 0 is the no-effect control and ±100 the full control effect
#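 First, compounds were pin-transferred onto 10 nM Pol kappa. After 15 min at room temperature, substrate was added to 50 nM final. Fluorescence was then measured kinetically at 0 and 10 min.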
# FEN1 inh: blocks human flap endonuclease 1 | hit rate 0.35% among 390,000 | P39748 | Recombinant FEN1 flap cleavage, fluorescence, 15 min | AID 588795 | Potency, µM (highest dose often 114 µM), for the others: top-dose activity change, negative = inhibition, actives largely listed as inhibitors; further: on the % scale 0 is the no-effect control and ±100 the full control effect; nearly all actives have a fitted effect of over 65% in size
#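 FEN1 at 10 nM, compound pretreatment for 15 min (room temperature), 50 nM final substrate to initiate; endpoint reads at 0 and 15 min; DMSO-only plates used as vehicle background.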
# Pol beta inh: DNA polymerase beta (human) inhibition; P06746; Pol beta primer extension/strand displacement, fluorescence kinetic; Potency, µM (top dose mostly 114 µM), inactives show at the highest dose activity change, negative = inhibition, hits mostly inhibitors; hit rate 1.3% among 340,000; further: on the % scale 0 is the no-effect control and ±100 the full control effect
#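 Curves were derived by four-parameter Hill fits of normalized qHTS data. The kinetic fluorescent primer-extension read was taken at 0 and 10 min after 50 nM substrate, following a 15 min room-temperature preincubation of 10 nM enzyme with compounds.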
# Pol eta inh: blocks human DNA polymerase eta activity; Q9Y253; recombinant Pol eta, fluorescent DNA replication assay; Potency, µM (doses to about 114 µM), without a hit: at the top dose activity change, negative = inhibition, hits mostly inhibitors; hit rate 1.2% among 390,000; further: on the % scale 0 is the no-effect control and ±100 the full control effect
#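 Fluorescent replication assay: 50 nM final substrate added after a 15 min room-temperature compound preincubation with 10 nM enzyme. Signal taken at 0 min and again at 10 min.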
# * hit, by the source's call; ? = inconclusive; . = not tested or not shown; [ ] = remark or other dose. Rows were chosen to be rich in hits. Some 2.4% of all compounds tested hit in one or more screens of this group. The call rests on the fitted dose curve; in most records, active means well fitted curve in the direction sought with a large enough effect; inconclusive means small, poorly fitted or top-dose-only effect, or another doubt; inactive means no such curve, though single readings can be large; an effect the other way counts as inactive or inconclusive. Potency means the concentration at half of the fitted maximal effect.
SMILES,TDP1 inh,POLI inh,POLK inh,FEN1 inh,Pol beta inh,Pol eta inh
COc1cccc(CNCCO)c1OCc1ccc(Cl)cc1,4%,-5%,-23%,5%,9%,-19%
CC(=O)Nc1cccc(NC(=O)CSc2ccc(-c3ccco3)nn2)c1,-14%,22µM*,?,-12%,25µM*,18µM*
CCN(CC)C(=O)CSC1=N/C(=C/c2ccco2)C(=O)N1c1ccc(OC)c(Cl)c1,0%,-16%,-12%,7%,?,?
CS(=O)(=O)N1CCC[C@@]2(CCN(c3ccccn3)C2)C1,.,.,5%[60.1 µM],.,.,.
O=C(Nc1ccccc1C(=O)O)c1cccc(NC(=O)c2ccccc2Br)c1,.,10%,-3%,-3%,22%,-2%
O=C(COC(=O)CNC(=O)c1ccccc1F)Nc1ncc(Cl)cc1Cl,-11%,?,-23%,5%,.,50µM*
O=C(NNC(=O)c1cc2ccccc2cc1O)Nc1ccccc1F,4%,-24%,-7%,-11%,?,-5%
O=C(NC1CCCCC1)N1CCCc2ccccc21,3%,16%,-1%,-13%,83%,-10%
CC(=O)N(/N=C1\Sc2ccccc2C1=O)c1ccccc1C,4%,7%,1%,0%,0%,20µM*
CN1CCc2nc3sc(C(=O)C45CC6CC(CC(C6)C4)C5)c(N)c3cc2C1,2%,0%,?,?,50µM*,?
COc1cc(C2c3c(-c4c(C)cc(C)cc4O)n[nH]c3C(=O)N2Cc2ccco2)cc(OC)c1OC (stereo unspecified),9%,-18%,-19%,-12%,-13%,.
CCOCCn1c(=O)c2c(nc3n2CCN3c2ccc(C)c(C)c2)n(C)c1=O,?,?,-7%,9%,20µM*,-11%
O=C(O)c1ccc(/C=C/C(=O)c2ccc3c(c2)OCCCO3)cc1,.,?,-3%,-1%,9%,22µM*
O=C(Cn1ncc2c3ccccc3n(Cc3ccc(Cl)cc3)c2c1=O)N1CCCCCC1,3%,-5%,-12%,-20%,-8%,-10%
CSCCOC(=O)c1[nH]c2c(c1C)C(=O)CC(c1ccco1)C2 (stereo unspecified),13µM*,?,32µM*,?,7.9µM*,18µM*
Oc1ccc(N=C/C=C/c2cccc(Br)c2)cc1-c1nc2ccccc2s1,0%,10µM*,-38%,-11%,13µM*,?
COc1cc(/C=N/Nc2ccc(C(=O)O)cc2)ccc1O,?,?,11%[60.1 µM],9%,25µM*,22µM*
O=[N+]([O-])c1ccc(O)c(C(C#Cc2ccccc2)N2CCOCC2)c1 (stereo unspecified),.,39%,-14%,-12%,-1%,-17%
O=C(COc1ccc(Br)cc1)Nc1ccc(C(=O)OC2CCCCC2)cc1,3%[12.3 µM],-4%,4%,11%,3%,.
Nc1ccc(-c2nc3ccc(C(=O)O)cc3s2)cc1,79µM*,-7%,-21%,0%,?,?
Cc1ccc(C(=O)C=CNNC(=O)c2ccccc2)cc1,.,12%,-11%,-15%,-20%,-8%
COC(=O)[C@@H](Cc1ccccc1)NC(=O)Cn1cc(C)c(=O)[nH]c1=O,.,-18%,-6%,-6%,.,-10%
O=C(Cn1cnc2sc(-c3ccccc3)cc2c1=O)NCc1ccccc1,6%,?,-7%,0%,?,-10%
COc1cccc(Cc2nc3ccccc3nc2SCC(=O)Nc2cccc(C)c2)c1,3%,-18%,-1%[60.1 µM],-3%,0%,-1%
O=[N+]([O-])c1ccc(Sc2cccc[n+]2[O-])c2nonc12,9%,3.5µM*,32µM*,22µM*,20µM*,4.5µM*
CS(=O)(=O)c1ccc(C(=O)OCC(=O)NCc2cccs2)cc1[N+](=O)[O-],1%,?,-12%,0%,.,45µM*
CCCCn1c(SCC(=O)c2ccccc2)nc2ccsc2c1=O,3%,165%,-3%,1%,1%,-20%
